Assay results as given in PubChem BioAssay (EPA / NIEHS).
Activity calls are given as the source filed them. How the source made its calls: active means hit-call score of the fitted dose curve at least 0.9, where 1 is the maximum; inactive means score below 0.9.

test: CCTE_Harrill_HTTr_Apoptosis_MCF7: CCTE's 6-hour Apoptosis Assessment for the High-Throughput Transcriptomics (HTTr) Platform, in MCF-7 cells cultured in DMEM + 10% fetal bovine serum, Harrill Lab (AID 2284011)
Source text: This is a cell-based assay that evaluates apoptosis using high content imaging to evaluate activation of caspase-3/7 using the CellEvent Caspase 3/7 Green detection reagent in 384-well format.One of seven assay components measured from the CCTE_Harrill_HTTr_Apoptosis assay. This was part of a full screening experiment. This is a cell-based assay that evaluates apoptosis in MCF-7 cells cultured in DMEM + 10% fetal bovine serum. High content imaging is used to evaluate activation of caspase-3/7 using the CellEvent Caspase 3/7 Green detection reagent. Measurements are taken at 6 hours after chemical dosing in 384-well format.The assay component endpoint CCTE_Harrill_HTTr_Apoptosis_MCF7 was analyzed with bidirectional fitting relation to DMSO as the negative control and baseline of activity. Using a type of viability reporter, gain-of-signal activity can be used to evaluate activation of caspase-3/7 using the CellEvent Caspase 3/7 Green detection reagent to understand changes in apoptosis. To generalize the intended target to other relatable targets, this assay endpoint is annotated to cell cycle, where the subfamily is apoptosis.
Chemicals were tested in MCF7 cells in an eight point dilution series with a six hour exposure duration.

outcome, inactive:
CC1(C)[C@@H]2CC[C@@]1(C)[C@H](O)C2, C[C@H]1C[C@@H]2[C@H]([C@@H](O)C[C@@]3(C)[C@H]2CC[C@]3(O)C(=O)CO)[C@@]2(C)C=CC(=O)C=C12, Cc1ccc(O)c(C(C)(C)C)c1, CCC(C)CCCC(C)(C)O (stereo not given), CC(CN1c2ccccc2Sc2ccccc21)N(C)C (stereo not given), CC(c1cc2ccccc2s1)N(O)C(N)=O (stereo not given), CC(CCO)CCc1ccccc1 (stereo not given), CCCCNC(=O)NS(=O)(=O)c1ccc(C)cc1, CCN(CC)CCOC(=O)c1ccc(N)cc1, CC(=O)[C@H]1CC[C@H]2[C@@H]3CC=C4C[C@@H](O)CC[C@]4(C)[C@H]3CC[C@]12C, CC(=O)OCC=Cc1ccccc1, CCCCC(CC)COC(=O)/C=C\C(=O)OCC(CC)CCCC (stereo not given), CC(C)Oc1ccccc1O, CC(C)C[C@H]1C(=O)N2CCC[C@H]2[C@]2(O)O[C@](NC(=O)[C@@H]3C=C4c5cccc6[nH]c(Br)c(c56)C[C@H]4N(C)C3)(C(C)C)C(=O)N12, OCCN1CCNCC1, Cc1ccc(C(=O)c2cc(O)c(O)c([N+](=O)[O-])c2)cc1, Cc1cc(C2(c3cc(C)c(O)cc3C)OS(=O)(=O)c3ccccc32)c(C)cc1O, CCCCCCCCCCCCOCCO, N#Cc1ccccc1, CNC(=O)Oc1ccc2c(c1)[C@]1(C)CCN(C)[C@@H]1N2C, CCN(CC)c1ccc2c(-c3ccccc3C(=O)O)c3ccc(=[N+](CC)CC)cc-3oc2c1, O=C[C@H](O)[C@H](O)[C@H](O)CO, CNCCCC12CCC(c3ccccc31)c1ccccc12, CC(C)[C@H]1CC[C@@H](C)CC1=O, CC(=O)O[C@]1(C(C)=O)CC[C@H]2[C@@H]3C[C@H](C)C4=CC(=O)CC[C@]4(C)[C@H]3CC[C@@]21C, c1ccc2sc(SN(C3CCCCC3)C3CCCCC3)nc2c1, CC(=O)/C=C/C1=C(C)CCCC1(C)C, O=Nc1ccc(Nc2ccccc2)cc1, CCCCCCCCCCCCCC(=O)O, NC(N)=NC(=O)c1nc(Cl)c(N)nc1N, Cc1cccc(Nc2ccccc2C(=O)O)c1C, C=CCOC(=O)CCC1CCCCC1, C=C(C)[C@@H]1CC[C@@H](C)C[C@@H]1O, CC1CC(OC(=O)c2ccccc2O)CC(C)(C)C1 (stereo not given), CC(C)=CCO, CC(C)=CCCC(C)=CCCC(C)=CCO, O=C1C(c2[nH]c3ccc(S(=O)(=O)O)cc3c2O)=Nc2ccc(S(=O)(=O)O)cc21, COc1cc2ncnc(Nc3cccc(Cl)c3)c2cc1OC, N#Cc1ccc(CC(=NNC(=O)Nc2ccc(OC(F)(F)F)cc2)c2cccc(C(F)(F)F)c2)cc1, O=[N+]([O-])c1cc(C(F)(F)F)ccc1Cl
